Assay in all cases: PBM binding z-score (relative to random genomic background probes); higher = stronger binding; sequences stand for … in GC…GCGATTGACAGCGTAGAATGAAGG
For test [1], the system named is PPARg:RXRa DBDmut IVT, anti-RXR (DBD mutation: RXRa K156A/R161A, NR concentration 270 nM, RXRa partner concentration 90 nM). In outline: (§1)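 On custom Agilent 4×180K arrays, double-stranded probes with 34-nt variable regions carried direct-repeat seeds, single-nucleotide variants, half-site ablations or random human genomic background. Ligand-free nuclear receptor dimers were applied for 1 h, and binding was read with antibodies against each partner (one per run). Binding z-scores come from regression-normalized fluorescence, with the random background probes as reference.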

Test [2] relates to PPARg:RXRa IVT, anti-PPARg (NR concentration 270 nM, RXRa partner concentration 90 nM). In outline:
as §1

Test [3] has as its system PPARg DBDmut:RXRa IVT, anti-PPARg (DBD mutation: PPARg1 K132A/R137A, NR concentration 270 nM, RXRa partner concentration 90 nM). In outline:
as §1

For test [4], the system named is PPARg DBDmut IVT, anti-PPARg (DBD mutation: PPARg1 K132A/R137A, NR concentration 270 nM). In outline: as §1
Test [5] deals with PPARg homodimer (NR concentration 180 nM). In outline: as §1
In test [6] the test system is PXR:RXRa (NR concentration 270 nM, RXRa partner concentration 90 nM). In outline:
as §1

In test [7] the test system is PXR homodimer (NR concentration 270 nM). In outline: as §1
Test [8] concerns RARa:RXR (NR concentration 270 nM, RXRa partner concentration 90 nM). In outline:
as §1

The test system of test [9] is RARa homodimer (NR concentration 270 nM). In outline: as §1
The test system of test [10] is RARb:RXRa (NR concentration 270 nM, RXRa partner concentration 90 nM). In outline: as §1
In test [11] the test system is RARb homodimer (NR concentration 270 nM). In outline:
as §1

Test [12] has as its system RARg:RXRa (NR concentration 270 nM, RXRa partner concentration 90 nM). In outline: as §1
For test [13], the system named is RARg homodimer (NR concentration 270 nM). In outline: as §1
The test system of test [14] is RXRa DBDmut IVT, anti-RXR (DBD mutation: RXRa K156A/R161A, NR concentration 90 nM). In outline: as §1
Test [15] concerns RXRa homodimer (NR concentration 180 nM). In outline: as §1
In test [16] the test system is THRa:RXRa (NR concentration 90 nM, RXRa partner concentration 90 nM). In outline:
as §1

Test [17] has as its system THRa homodimer (NR concentration 90 nM). In outline:
as §1

The subject of test [18] is VDR homodimer (NR concentration 270 nM). In outline:
as §1

Regarding CAGCCTAGGTCAGGGTCAGTATAGGAGGAACGTT, the PBM binding z-score was 1.2 in [1]; 2.57 in test [2]; 0.511 in [3]; -0.598 in test [4]; 1.63 in test [5]; 2.38 in test [6]. Further, the PBM binding z-score in [7] came out at 0.127; in [8], 3.04; in test [9], 0.15; in test [10], 4.31; in [11] it was 4.16; in test [12] it was 4.27. Also, the PBM binding z-score was found to be 4.84 in [13]; 0.854 in test [14]; 3.67 in test [15]; 3.39 in test [16]; 1.53 in [17]; 1.31 in test [18].
In the case of AGTCAAAGATCATCTAGGTAACGTAAGATATGCT, the PBM binding z-score was 0.742 in [1]; 2.23 in test [2]; 0.348 in [3]; 0.62 in [4]; -0.382 in test [5]; -0.211 in [6]. The PBM binding z-score was -0.246 in [7]; 0.277 in test [8]; 0.136 in test [9]; 0.0858 in [10]; -0.47 in test [11]; 0.163 in [12]. The PBM binding z-score was 0.343 in test [13]; -0.336 in test [14]; 0.746 in test [15]; 1.07 in [16]; -0.24 in test [17]; -0.621 in test [18].
Consider AATACAGGGTCACTAGGCCAGCGTAGGTACGAAT, for which the PBM binding z-score in [1] came out at 4.14; in [2], 5.63; in test [3], 1.74; in [4], 1; in test [5] it was 1.64; in test [6] it was 3.02. Besides, the PBM binding z-score in test [7] worked out at 0.293; in test [8] it was 3.54; in test [9] it was 0.674; in test [10], 4.17; in [11], 3.58; in test [12], 5.12. Besides, the PBM binding z-score in test [13] worked out at 4.78; in [14] it was 2.81; in test [15], 5.29; in test [16], 3.48; in [17] it was 1.43; in [18], 2.28.
Regarding AGTCAGAGTTCACTAGGTAACGTAAGATTCAGCT, the PBM binding z-score turned out to be 2.59 in test [1]; 4.05 in [2]; 1.02 in [3]; 0.611 in [4]; 2.37 in test [5]; 4.41 in test [6]. In addition, the PBM binding z-score in test [7] was 3.8; in test [8], 2.72; in test [9] it was 0.385; in test [10], 3.97; in test [11], 2.83; in test [12], 4.11. Moreover, the PBM binding z-score in test [13] stood at 4.7; in [14], 4.73; in [15], 3.63; in [16] it was 1.85; in test [17], 0.172; in [18], 5.65.
Regarding TCGTGTAGGTTAGGGGCATTCAGAATGGCGTCGA, the PBM binding z-score in test [1] was determined as 1.79; in test [2], 1.06; in test [3], 0.425; in test [4], 0.917; in [5], 1.52; in test [6], 0.802. Further, the PBM binding z-score in [7] came to 0.406; in test [8] it was 1.03; in test [9], 0.812; in [10] it was 1.47; in test [11], 1.37; in test [12] it was 0.648. Moreover, the PBM binding z-score in test [13] amounted to 0.819; in test [14], 1.09; in test [15] it was 0.961; in test [16], 1.3; in [17], 0.787; in test [18] it was 0.922.
Turning to CCTGCTAGGTCATGGCCAGCTAATCTACAGTATG, the PBM binding z-score was 4.25 in test [1]; 3.91 in test [2]; 0.0686 in [3]; -0.931 in test [4]; 0.851 in test [5]; 1.27 in [6]. The PBM binding z-score was -0.389 in test [7]; 2.49 in [8]; -0.572 in test [9]; 3.98 in test [10]; 3.06 in test [11]; 3.9 in test [12]. Moreover, the PBM binding z-score in [13] was determined as 4.02; in [14] it was 1.3; in test [15], 2.92; in test [16] it was 3.02; in test [17] it was 0.915; in [18], 0.188.
Turning to TCTTGTAGATCAGCAGGTTAGGAAAGCTGGCCAA, the PBM binding z-score in [1] is 1.65; in [2] it was 0.124; in [3] it was -0.587; in test [4] it was -0.926; in test [5], 0.0866; in test [6], -0.035. The PBM binding z-score in test [7] was -0.454; in [8], 0.152; in test [9] it was 0.51; in test [10], 0.179; in test [11] it was 0.063; in test [12] it was -0.177. In addition, the PBM binding z-score in test [13] is -0.406; in test [14], 0.591; in test [15], 0.165; in test [16], 0.0538; in test [17], -0.496; in test [18], -0.206.
As for CGAACTAGGTCATCCACGACAGTGAATACATTGA, the PBM binding z-score in [1] is 7.98; in test [2], 8.15; in [3] it was 5.88; in test [4] it was 5.31; in test [5] it was 2.72; in [6], 1.59. Moreover, the PBM binding z-score in test [7] worked out at 0.311; in [8], 2.59; in test [9] it was 0.664; in test [10], 3.87; in [11], 2.85; in [12], 3.96. The PBM binding z-score came to 4.77 in test [13]; 2.28 in test [14]; 2.9 in test [15]; 2.79 in [16]; 1.22 in test [17]; 1.44 in test [18].

These data come from the supplement of paper PMC6555819.
